Test results published in the supplement of paper PMC11417369.
Over roughly 25,000 sequences, “ln(normalized median fluorescence intensity)” has its median near 9.7; the highest 2% begin near 11. The list comes from a sample in which the highest values are over-represented; it also holds similar and randomly drawn sequences.

Test system: PfAP2-HC AP2 domain (GST-tagged)
Test: gcPBM binding intensity (ln(normalized median fluorescence intensity)); higher = stronger DNA binding
Summary of the method: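 The binding buffer was 1× PBS containing 1% milk, 0.2 mg/ml BSA, 0.5% salmon testes DNA and 0.03% Triton X-100. In it, GST-tagged P. falciparum DNA-binding domains expressed in E. coli were applied for 1 h to an Agilent 4 × 180k array of primer-extended double-stranded 36-bp intergenic genomic probes plus negative controls. Binding intensity, read with Alexa488 anti-GST antibody and a 488 nm scan, is the highest Masliner-normalised natural-log median intensity across replicate spots of either probe orientation.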

Row | Sequence | gcPBM binding intensity (ln)
1 | CTCCATATTAGACACACACACAAATGAAAAAAATAT [CACACA_site7420] | 10.2
2 | CAATATAAAAAACACACACACAAACATATATTTATA [CACACA_site3703] | 10.5
3 | ATTTTATGATATATTTGTACTTAACATTTGGATATA [XGTACX_site5888] | 9.6
4 | AAAGCACCCATGCACACACACAAAGGAAAAGAAAAA [CACACA_site6249] | 10.3
5 | TTAATTACATGTAATTGTACTTAATTATAAGACATT [XGTACX_site464] | 9.52
6 | GATAAATTAAGACACACACACATATATTTATTTATA [CACACA_site7789] | 11.2
7 | ATAAAAAAAGGACACACACACATATATATATATATA [CACACA_site5662] | 10.8
8 | AATATAAATTTATATTGTACATATTTTATTATATGT [XGTACX_site905] | 9.67
9 | TAAATTATAAATTGCACACATATTTTTATATTTATA [CACACA_site2976] | 9.77
10 | TTAAATAAAAAAATAACACACATATAAATCTATATG [CACACA_site7482] | 9.75
11 | AACATATTAATGTACACACACCCACGCACAAACAAA [CACACA_site7320] | 10.4
12 | CCCCCCCACGGACACACACACATACATACCACATAT [CACACA_site5303] | 11.3
13 | TAAGAAATAAATAGTACACACATAGACACAGACACA [CACACA_site4934] | 10.6
14 | CCAACATGCCCACGCACACACAAAAAAAGCATGCAT [CACACA_site4217] | 10
15 | TAATATATTAATATATGTACATATTTATATATCTAC [XGTACX_site7117] | 9.81
16 | TCACAAATGTATTATACACACAAGTTTTCTTTAATA [CACACA_site4107] | 9.71
17 | TATAAATATACAAACACACATACAAACATATATATA [CACACA_site1120] | 10.2
18 | ATTATGCACCAACACACACACACACCCCTAAAAAAT [CACACA_site2568] | 10.8
19 | AATAAGCAGAAACACACACACAAAAAAAAAAAAAAA [CACACA_site719] | 10.1
20 | TAAATAAATAAAAAAACACACATATATATATATATA [CACACA_site4029] | 10
21 | AAACCGTGGGAGCACACACACACACGCGCACATATA [CACACA_site6288] | 10.5
22 | ATATAGATCAGACACACACACATGTTTTAAAACTAT [CACACA_site6186] | 10.9

Row | Sequence | gcPBM binding intensity (ln)
23 | CATACACAAGAAAATTCACACACACCCATATATATA [CACACA_site9288] | 11.3
24 | AAGGATATAACATACACACACACACCCATATATATA [CACACA_site4142] | 11.1
25 | ATTATTTTGTTTATTACATGCAGGTGTATATTACAG [TGCATGCA_site723] | 9.59
26 | TAATAATACCCAAGCACACACACACCCATATATATA [CACACA_site4831] | 10.6
27 | AAAAAAAACAGACACACACACATAAATATATATAAA [CACACA_site148] | 10.4
28 | TGGTAATACACATACACACACACATACACATATATA [CACACA_site7312] | 11.4
29 | ATATACTATTATGTGTGTACATAATAATTTATTATA [XGTACX_site3776] | 9.75
30 | AGTAACAAAAGAAAAAAATATGCAAACATATATATA [XGTACX_negctrl_site468] | 9.65
31 | TATAATAAAATATGTACACACATACAGACATATATA [CACACA_site6693] | 9.99
32 | GCACATAAATATATGACACACACACCGATTATATAT [CACACA_site9003] | 10.8
33 | TACAAACAGACATATACACACAAAAAAAAAATAAAA [CACACA_site2562] | 9.89
34 | TACTTACCAAAATACACACACACACCCAATATATAA [CACACA_site1871] | 10.5
35 | AAAAAAAAAAAAAACACACACACACCCATACCCATA [CACACA_site5577] | 10.5
36 | AACACGCGCGGACACACACACACACCCACATATATA [CACACA_site5252] | 11.3
37 | TCATAGTATAAACACACACACACACCCATATATATA [CACACA_site8512] | 11
38 | AACAAAAAAACAAACACACACACACGCATATTTATA [CACACA_site7680] | 11.2
39 | AAAAAAAAAAAAAAAACACACATATATCTATAATAT [CACACA_site6665] | 9.84
40 | TTTTATAAAAACAAAAACAAAGGCACTTTCTAAAGA [XGTACX_negctrl_site130] | 9.58
41 | AGTCAATTTTGTGTGTCAACATTTATATAAAGAATG [TGCATGCA_negctrl_site400] | 9.71
42 | TTTATTAATGGACACACACACACACCCAAAATAAAA [CACACA_site4294] | 10.5
43 | TGACATAAATTTAATACACACACAAAGAAAAAAAAA [CACACA_site9354] | 10.2
44 | ACATAAATATATGACACACACACATATTATATATAT [CACACA_site3065] | 11.1
